# Data reported in PMC7819943, “Rice protein-binding microarrays: a tool to detect cis-acting elements near promoter regions in rice”.
# Whole data set: some 39,000 sequences, median “fluorescence intensity (a.u.)” near 4,300, cut for the highest 2% near 39,000. For the sample, the highest values were picked, then their nearest neighbours and some sequences at random.
# Biological target: T1, OsSMF1 (Oryza sativa, UniProt Q6ZLB0 1-436)
# T1 sequence: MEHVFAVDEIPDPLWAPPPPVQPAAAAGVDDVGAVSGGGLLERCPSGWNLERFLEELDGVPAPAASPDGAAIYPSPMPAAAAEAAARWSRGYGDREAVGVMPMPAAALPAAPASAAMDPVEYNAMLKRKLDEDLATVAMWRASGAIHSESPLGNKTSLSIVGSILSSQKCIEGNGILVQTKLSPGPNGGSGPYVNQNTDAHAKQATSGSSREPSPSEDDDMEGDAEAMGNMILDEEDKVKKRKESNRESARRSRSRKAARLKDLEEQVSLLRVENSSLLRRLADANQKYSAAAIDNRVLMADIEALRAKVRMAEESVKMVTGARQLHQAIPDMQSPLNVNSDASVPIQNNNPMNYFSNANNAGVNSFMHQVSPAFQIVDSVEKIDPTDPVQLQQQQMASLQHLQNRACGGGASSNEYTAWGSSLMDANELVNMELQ
# Test: protein-binding microarray (RPBM); PBS, 2% BSA, 51.3 ng/ul salmon testes DNA, 50 uM zinc acetate, 200 nM TF, 25 C, 1 h; high values mean tight binding
# Settings: protein: recombinant; tags: N-terminal polyhistidine and DsRed monomer fusion (pET32a); chain copies: 2; label: CyDye5-dUTP incorporated in the synthesized complementary strand; 3' TTTTT single-stranded linker to array surface; dsDNA, one strand shown
# In short: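 Transcription factors were each fused at the N-terminus to a polyhistidine tag plus DsRed and expressed in E. coli BL21-CodonPlus before Ni–NTA purification. Binding to a double-stranded custom Agilent array was carried out with 200 nM protein at 25 °C for 1 h in PBS, 2% BSA, salmon testes DNA and 50 µM zinc acetate. The binding signal is per-feature fluorescence intensity, in arbitrary units, on an Axon 4000B scanner.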
row,Sequence,binding signal
1,GTGGAATATTTCTGATCATGGTTTGGGAATAAACGTTCTGCGGAGTCACCTAGTGCAG,3310 fluorescence intensity (a.u.)
2,GTGCCTGACAATCCTACAGGTGAAATCAACCCCTTTCATCCGGAGTCACCTAGTGCAG,40800 fluorescence intensity (a.u.)
3,AGAGCAAGGCGCCGGTGGTGCTCATCAAGCCGTCGGCGACCGGAGTCACCTAGTGCAG,63100 fluorescence intensity (a.u.)
4,GCGCCACGTAGACGCCACGTCAGCCAAAACCGCCCTCCATCGGAGTCACCTAGTGCAG,52000 fluorescence intensity (a.u.)
5,GATGATGATGATGATGATGATGAGAAGGTGGTGCCGCCGCCGGAGTCACCTAGTGCAG,4280 fluorescence intensity (a.u.)
6,ATACAAGACAAATCGATTAACATAAGATCGATATATCGCTCGGAGTCACCTAGTGCAG,24700 fluorescence intensity (a.u.)
7,AAAAGACTGGAATACGTGGCGAACAAACTTTATTACACAACGGAGTCACCTAGTGCAG,6740 fluorescence intensity (a.u.)
8,ATTTGGGCGGCAAGCTGACGTGGCACACGGCGTCATGACTCGGAGTCACCTAGTGCAG,18100 fluorescence intensity (a.u.)
9,ATCTTTTCTAGTACCAGGATCTTGTGTTGGTGATAGAGAGCGGAGTCACCTAGTGCAG,42500 fluorescence intensity (a.u.)
10,ATCGAATGATCTAACGGCTCACACACTCCCACGCACTTTGCGGAGTCACCTAGTGCAG,3290 fluorescence intensity (a.u.)
11,GGGCCCCTCCCAAATCTCCCATGGTTCCATCCATCCCCATCGGAGTCACCTAGTGCAG,3890 fluorescence intensity (a.u.)
12,GGGGACATTACTCCGTGGTTTACATGTCATCCAAATAGTTCGGAGTCACCTAGTGCAG,5320 fluorescence intensity (a.u.)
13,GGACGGTTTCGCTGATGTGGCGCCTACGTGGCATCCTAATCGGAGTCACCTAGTGCAG,20300 fluorescence intensity (a.u.)
14,TCCGTCGCGATTCGCCACCTCGCCCTCGTCTCGTTTTAGCCGGAGTCACCTAGTGCAG,3450 fluorescence intensity (a.u.)
15,TCCCGATCGACGCGTGCATGGCGGCGAGCCTTCTGTCCCACGGAGTCACCTAGTGCAG,3330 fluorescence intensity (a.u.)
16,CCCTACGTGCACACATCCAGCTCCATTATATAGCCATTTTCGGAGTCACCTAGTGCAG,54800 fluorescence intensity (a.u.)
17,CCGTACTCATAAAGGAAGTCGTTTTGGACAGCATCACGGTCGGAGTCACCTAGTGCAG,4170 fluorescence intensity (a.u.)
18,AAAAGCAAAAGCAAAAGAAACACGTCCTTATTCCTCTCTCCGGAGTCACCTAGTGCAG,3910 fluorescence intensity (a.u.)
19,TCTGAGTTACTTCCAAGTTGACTAGTTACCTCTTACTACCCGGAGTCACCTAGTGCAG,3260 fluorescence intensity (a.u.)
20,AAATTTGATCCTCGCACACCAGCTCAGCTACAGATGACATCGGAGTCACCTAGTGCAG,4230 fluorescence intensity (a.u.)
21,GTCAGGTGGCGGCGGCGGCGGTGGTGGCGGTGGAGGTGGACGGAGTCACCTAGTGCAG,5570 fluorescence intensity (a.u.)

row,Sequence,binding signal
1,ACCATCCGAGCTGTCAAGATCCGACGTGGGTTGTGAAGGCCGGAGTCACCTAGTGCAG,8700 fluorescence intensity (a.u.)
2,TACTTTCGTTTGCAAATATGCGGAATGATGGGGCTGTTTCCGGAGTCACCTAGTGCAG,3700 fluorescence intensity (a.u.)
3,TCAGTAGTTGCTTCTCGCAACGTCACAGGCTTTAGATGCACGGAGTCACCTAGTGCAG,44200 fluorescence intensity (a.u.)
4,GTCTTTCTTCAATTGTTATTATTGTCATAAATCAGGAGAACGGAGTCACCTAGTGCAG,22600 fluorescence intensity (a.u.)
5,ACCTACATGTGCGTAATATTCGTGGACACCAGGATTTAAACGGAGTCACCTAGTGCAG,3510 fluorescence intensity (a.u.)
6,ATTAACAATTCAATGGTTCTTGATGTGTTCTACTTAACCTCGGAGTCACCTAGTGCAG,3260 fluorescence intensity (a.u.)
7,GACGGGCGGCGGTGGGGCTGACGCGGGCGACGGAGGGGCTCGGAGTCACCTAGTGCAG,6720 fluorescence intensity (a.u.)
8,CCCCACCACCTCATCGATCCGCGCCACCACCCAACCCACCCGGAGTCACCTAGTGCAG,4250 fluorescence intensity (a.u.)
9,CGCGGCAGATCCGCTGGTTGTGGCGGCGTCAGCGGTAGCCCGGAGTCACCTAGTGCAG,4030 fluorescence intensity (a.u.)
10,CCATGGCACCTCCTCCTACGCCAGCACCGCTGCCGTGATGCGGAGTCACCTAGTGCAG,4800 fluorescence intensity (a.u.)
11,TATGACTAATCATGGACTAATTAGGCTCAAAAGATTCGTCCGGAGTCACCTAGTGCAG,33200 fluorescence intensity (a.u.)
12,GCCATCCTCACGCACACGCCACGTGCTCGACGAAATGCCGCGGAGTCACCTAGTGCAG,4190 fluorescence intensity (a.u.)
13,CCACACAGCGATAATCGAGCGGATTGGACCAAAGTACGAGCGGAGTCACCTAGTGCAG,38200 fluorescence intensity (a.u.)
14,ACCTGTGGACTTGCACGGTAACGTAGCACAATCTTCAAAGCGGAGTCACCTAGTGCAG,3810 fluorescence intensity (a.u.)
15,GCCATCTGACAACCAGTAAATGTACTGTCCACCGGGCCAACGGAGTCACCTAGTGCAG,6470 fluorescence intensity (a.u.)
16,ATTCACTTTCTTGATTACGTAGAAGCTTCAGTGTCTATTCCGGAGTCACCTAGTGCAG,3810 fluorescence intensity (a.u.)
17,AATTGATTTCTCTATAGACAAATAGGGAATGCCAGATTGACGGAGTCACCTAGTGCAG,20100 fluorescence intensity (a.u.)
18,TACTAGTGTGGACATGTTCCCCTTTTCAGGAAGATGGCAGCGGAGTCACCTAGTGCAG,40300 fluorescence intensity (a.u.)
19,ATTTTATTGGGATCAAATTACCACGTAGGCGCCACGTCAACGGAGTCACCTAGTGCAG,20900 fluorescence intensity (a.u.)
20,GGGCAGCGCTAACCCAAAGCTCCTGCGATTCCAAACCGACCGGAGTCACCTAGTGCAG,64800 fluorescence intensity (a.u.)
21,CTCGCGTCGCCACGCAACTTAATTAATTTAGCCCCTAATTCGGAGTCACCTAGTGCAG,3640 fluorescence intensity (a.u.)
